Our source for the Potency values is PubChem BioAssay AID1224854 (National Center for Advancing Translational Sciences (NCATS), 2016).

Results filed as inconclusive are left out. Where a call stands in place of a potency, no number is given. Active and inactive are the calls of the source. The call rests on the fitted dose curve; in most records, active means well fitted activation curve with a large enough effect; inconclusive means small, poorly fitted or top-dose-only effect; inactive means flat fitted curve, though single readings scatter.

This assay in a line: Cell viability assay for measurement of the protective activity of small molecules against cell death caused by Zika virus infection in human astrocytoma cells. Conditions: SNB-19 Zika virus cytoprotection, ATP luminescence, 72 h; series mostly up to 46.1 µM. An excerpt: National Center for Advancing Translational Sciences [NCATS] Johns Hopkins University School of Medicine Florida State University Assay Overview: Zika virus infection causes cell death in certain cell types including human neural progenitor cells (hNPCs), astrocytes, and astrocytoma cell line (SNB-19). This cell viability assay measures the ATP content (level) in human astrocytoma cells (SNB-19) using a luminescence readout that is proportional to viable cell numbers. Decrease in the luminescence signal after Zika virus infection indicates the cell death caused by Zika virus. Small molecule inhibitors […] the decreased luminescence signal after Zika virus infection, indicating the protective effect of that small molecule on the cell death caused by Zika virus infection. This observed protective effect of small molecules against Zika virus induced cell death may result from inhibition of virus replication or cellular response to the virus infection.
Assay Protocol Summary: The medium for SNB-19 cells is composed of RPMI 1640 (ATCC, Cat.# 30-2001), 10% fetal bovine serum (FBS) (GE healthcare Life Sciences, Cat.# SH30071.03), and 1% Pen/Strep (Gibco, Cat.# 15140-122). The ATP content assay kit (PerkinElmer, Cat.# 6016731) was used to determine cell viability. The reagent was reconstituted and prepared as described by the manufacturer. Cells were seeded in 384- or 1536-well assay plates and cultured at 37 C with 5% CO2 for 16 to 20 hours. The typical cell seeding density in the 1536-well plate assay is 250 cells/well in 3ul medium for SNB-19 cells in tissue culture treated plates. Compounds were added to cells and incubated for one hour before addition of ZIKV solution to cells (2 FFU/cell). After incubation at 37 C with 5% CO2 for 72 hours, the reagent mixture of the ATP content assay kit was added to each well, followed by incubation at room temperature for 10 minutes. The luminescence intensity of the assay plates was measured using a ViewLux plate reader (PerkinElmer). […] The percentage inhibitions of the decreased cell viability by small molecule inhibitors were then calculated.
As for `COc1ccc(NC(=O)/C=C/c2ccc(Cl)cc2)cc1`, the Potency result is “inactive”. As to `Nc1nc2ccc([N+](=O)[O-])cc2s1`, the Potency entry was “inactive”. As for `COc1ccc(-c2coc3cc(O)ccc3c2=O)cc1`, the entry is “inactive”; as for `NC(N)=NN=C(/C=C/c1ccc([N+](=O)[O-])o1)/C=C/c1ccc([N+](=O)[O-])o1`, “inactive”. For `OCc1ccc(-c2ccc(-c3ccc(CO)s3)o2)s1` the value was “inactive”; for `O=C(c1ccccc1)c1ccc2n1CCC2C(=O)O` (stereo not given), “inactive”; for `CCCCCCCCCCCC(=O)[O][Sn]([CH2]CCC)([CH2]CCC)[O]C(=O)CCCCCCCCCCC`, “inactive”. For `O=S(=O)(O)c1ccc2nc(-c3ccccc3)[nH]c2c1` the value was “inactive”. With `CC(C(=O)O)c1ccc(-c2ccccc2)c(F)c1` (stereo not given), the Potency result is “inactive”.

As to `COc1ccc(C=CC(=O)Nc2ccccc2C(=O)O)cc1OC`, the Potency entry is “inactive”.

As to `O=C1c2ccccc2C(=O)c2c(NCCc3ccc(O)cc3)ccc(NCCc3ccc(O)cc3)c21`, the Potency is 19.5 µM (active). As for `O=c1oc2cc(O)ccc2s1`, the entry is “inactive”. As for `CCOC1OC(=O)C[C@H]1NC(=O)[C@@H]1CCCN1C(=O)[C@@H](NC(=O)c1ccc(N)c(Cl)c1)C(C)(C)C` (stereo not given in full), the entry is “inactive”. For `Nc1ccc(-c2ccc3ccccc3n2)cc1` the value was “inactive”. As to `CCCCCCOc1ccccc1C(N)=O`, the Potency result was “inactive”. As for `O=C(OCc1ccccc1)c1ccc(O)cc1`, the Potency result was “inactive”. As for `N[C@H](CSC(c1ccccc1)(c1ccccc1)c1ccccc1)C(=O)O`, the entry is “inactive”; as for `COc1ccc(-c2cc(=S)ss2)cc1`, “inactive”. As for `O=C1c2ccccc2C(=O)c2c1ccc(O)c2O`, the entry is “inactive”. As for `CC(=O)Nc1ccc([C@H](C)C(=O)Nc2ncc(C(C)C)s2)cc1`, the figure is 6.15 µM (active). Take `Cc1ccc(O)c(-n2nc3ccccc3n2)c1`: the Potency result was “inactive”.

For the compound `O=C(O)c1cc([N+](=O)[O-])ccc1NCCCc1ccccc1`, the Potency result was “inactive”. Consider `COc1cc2nc(N3CCN(C(=O)C4CCCO4)CC3)nc(N)c2cc1OC` (stereo not given), for which the Potency result is “inactive”. For `COc1cc(NC(C)CCCN)c2ncccc2c1` (stereo not given) the value was 17.3 µM (active).

With `CC(C)(C)OC(=O)CN(Cc1ccc(Cl)cc1)Cc1ccc([N+](=O)[O-])s1`, the Potency is 35.5 µM (active).

Turning to `O=c1c(-c2ccc(O)cc2)coc2cc(O)ccc12`, the Potency result is “inactive”. For `C=CCCCCCCCCC(=O)O` the value was “inactive”; for `Nc1ccc2c(c1)CN1C(=O)c3ccccc3C1=N2`, “inactive”.

`C=C1C(=O)[C@@]23C(CC[C@@H]1[C@H]2O)[C@@]12CO[C@]3(O)[C@@H](O)[C@@H]1C(C)(C)CC[C@@H]2O` (stereo not given in full): the Potency result was “inactive”. For `Cc1c(C(=O)O)c(O)cc2c1C(=O)c1c(O)c([C@@H]3O[C@H](CO)[C@@H](O)[C@H](O)[C@H]3O)c(O)c(O)c1C2=O` the value was “inactive”; for `CC(=O)Oc1cccc2c1C(=O)c1c(OC(C)=O)cc(C(=O)O)cc1C2=O`, “inactive”; for `Cc1c(NC(=O)c2ccc(C(C)(C)C)cc2)cccc1-c1cn(C)c(=O)c(Nc2ccc(C(=O)N3CCOCC3)cc2)n1`, 21.8 µM (active). Take `Nc1ccc(O)c(C(=O)O)c1`: the Potency entry is “inactive”. As for `N#CC1(c2ccc(NC(=O)c3cccnc3NCc3ccncc3)cc2)CCCC1`, the entry is “inactive”.

Turning to `O=c1cc(-c2ccccc2)oc2cc(O)cc(O)c12`, the Potency result was “inactive”. For `C[C@@H]1CCN(C(=O)CC#N)C[C@H]1N(C)c1ncnc2[nH]ccc12` the value was “inactive”. Regarding `Cc1csc(NC(=O)c2sc3nc4c(c(C(F)(F)F)c3c2N)CCC4)n1`, the Potency result was “inactive”. As for `COc1cccc2c1C(=O)c1c(O)c3c(c(O)c1C2=O)C[C@@](O)(C(=O)CO)C[C@@H]3O[C@H]1C[C@H](N)[C@H](O[C@@H]2CCCCO2)[C@H](C)O1`, the entry is “inactive”. For `CC(=O)OC(C)OC(=O)C(C)c1ccc(-c2ccccc2)c(F)c1` (stereo not given) the value was “inactive”; for `CO[C@H]1C(=O)[C@]2(C)[C@@H](OC)C[C@H]3OC[C@@]3(OC(C)=O)[C@H]2[C@H](OC(=O)c2ccccc2)[C@]2(O)C[C@H](OC(=O)[C@H](O)[C@@H](NC(=O)OC(C)(C)C)c3ccccc3)C(C)=C1C2(C)C`, “inactive”.
